# The list is not random: actives were taken first. Their share in the collection is about 4%.
# AF4-AF9 inh: MLL-AF4/AF9 protein interaction inhibition; P42568; AlphaScreen, biotin-AF4 peptide binding to FLAG-AF9; inhibition, % at 10 µM; 350,000 compounds, 0.47% hits;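 active = every replicate reaching a set inhibition limit, whatever the replicate mean, cut at about 25% in these data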;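 also: 0% = plate neutral control median and 100% = total signal loss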
# Target sequence (P42568 whole entry, looked up): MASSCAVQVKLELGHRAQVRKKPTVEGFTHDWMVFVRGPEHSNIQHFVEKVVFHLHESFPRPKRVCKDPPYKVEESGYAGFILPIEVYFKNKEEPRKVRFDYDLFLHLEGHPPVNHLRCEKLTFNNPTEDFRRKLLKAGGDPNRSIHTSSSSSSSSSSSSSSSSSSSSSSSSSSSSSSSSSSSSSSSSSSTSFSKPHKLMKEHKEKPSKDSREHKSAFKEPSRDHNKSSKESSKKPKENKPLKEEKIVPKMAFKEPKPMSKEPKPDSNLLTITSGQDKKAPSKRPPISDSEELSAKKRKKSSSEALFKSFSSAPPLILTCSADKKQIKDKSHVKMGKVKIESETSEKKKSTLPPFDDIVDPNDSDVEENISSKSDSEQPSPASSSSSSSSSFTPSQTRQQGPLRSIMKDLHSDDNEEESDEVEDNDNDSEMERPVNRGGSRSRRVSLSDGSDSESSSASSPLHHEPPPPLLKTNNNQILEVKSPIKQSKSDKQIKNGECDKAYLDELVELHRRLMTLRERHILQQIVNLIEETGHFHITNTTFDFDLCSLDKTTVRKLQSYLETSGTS
# DENV2 CPE rescue: DENV2-induced cell death inhibition; AID 651640; CPE inhibition, % at 9.99 µM; DENV2-infected cells, cytopathic effect rescue, plate reader; 350,000 compounds, 1.7% hits; in the data active = CPE inhibition above about 20%, passing the limit was not always enough; tested in BHK-21 cells;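 also: 0% = median of neutral control wells and 100% = median of positive control wells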
# FGF22 binding: shifts melting point of recombinant human FGF22; 340,000 compounds, 1.5% hits; AID 651658; recombinant FGF22 thermal shift, SYPRO orange fluorescence; percent of sucrose octasulfate shift, DMSO zero; activity (Tm shift, normalised), % at 9.99 µM; Q9HCT0;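 active = mean Tm shift, scaled 0 neutral to 100 positive control, at about 1.3% or above, every replicate too, limit read from the data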
# RAD52 anneal inh: RAD52 (human) annealing inhibition; P43351; 360,000 compounds, 0.46% hits; recombinant RAD52 DNA annealing, FRET fluorescence; AID 651710; inhibition, % at 18.7 µM;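 active = every replicate showing at least 50% inhibition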
# ERAP1 inh: inhibitors of human ERAP1 aminopeptidase. Q9NZ08. recombinant ERAP1, Leu-AMC fluorescence, 60 min. inhibition, % at 10.7 µM. 340,000 compounds, 0.15% hits;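 active = mean replicate inhibition of at least 30%, or all replicates individually reaching that 30% level; inactive = mean below 30% and not every replicate reaching it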;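 also: 0% = neutral control wells and 100% = L-leucinethiol positive control wells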
# * hit, by the source's call; ? = inconclusive; nt = not tested or not shown; ! = not active in a repeat.
SMILES,AF4-AF9 inh,DENV2 CPE rescue,FGF22 binding,RAD52 anneal inh,ERAP1 inh
CCN(CCn1cccn1)Cc1nc(-c2ccc(OC)cc2)no1,0.7,-4.6,43.1*,-5.6,3.1
COC(=O)[C@H]1[C@H](CO)[C@H]2Cn3c(ccc(-c4ccccc4)c3=O)[C@H]2N1Cc1ccccc1F,0.1,-10.6,-0.2,-8.5,-0.3
Clc1cc(Br)ccc1OCCOCCN1CCCC1,-2.0,24.8*,-0.1,-1.0,2.0
O=C(Nc1ccc(F)cc1)C1CCCN(S(=O)(=O)c2ccc3[nH]c(=O)ccc3c2)C1 (stereo not drawn),-1.6,115.4*,-0.2,-3.4,-0.4
Cn1c(C(=O)N2CCOCC2)cc2c(=O)n3ccccc3nc21,-1.1,14.2,0.0,-1.5,57.5*
O=C(CN1CCOCC1)NCC[C@@H]1CC[C@H](NC(=O)c2ccc3c(c2)OCO3)[C@@H](CO)O1,1.2,22.0*,-0.2,-4.1,-0.5
O=C(NC1CCC1)[C@H]1[C@H](CO)[C@H]2Cn3c(ccc(-c4ccccc4F)c3=O)[C@H]2N1Cc1ccncc1,0.5,-9.9,-0.1,71.1*,-2.1
CCNC(=O)Cc1ccc(S(=O)(=O)N2CCOCC2)s1,3.4,?,0.0,-10.2,-2.1
COc1ccc(NC(=O)N(C)C[C@@H]2Oc3ncc(C#Cc4ccc(F)cc4)cc3C(=O)N([C@H](C)CO)C[C@@H]2C)cc1,1.6,62.6*,-0.4,12.7,-0.8
CO[C@@H]1CN(C)C(=O)c2cc(NC(=O)CC(F)(F)F)ccc2OC[C@H](C)N(C(C)=O)C[C@@H]1C,0.9,12.1,0.6,-51.7,4.9
COCCNC(=O)C[C@H]1CC[C@@H]2[C@@H](COc3ccc(NC(=O)Nc4ccccc4)cc3C(=O)N2C)O1,-1.2,3.2,-0.1,-1.1,-0.2
CCCN(C)C[C@H]1OCCCC[C@H](C)Oc2ccc(NC(=O)Cc3ccccc3)cc2C(=O)N([C@@H](C)CO)C[C@H]1C,0.7,11.3,nt,4.5,1.8
C[C@H]1CCCCO[C@@H](CN(C)C(=O)c2ccncc2)[C@@H](C)CN([C@@H](C)CO)C(=O)c2cc(NC(=O)NC3CCCCC3)ccc2O1,nt,21.2*,-0.2,nt,nt
C[C@H](CO)N1C[C@H](C)[C@@H](CN(C)C(=O)c2ccccc2)OCCCC[C@H](C)Oc2ccc(NC(=O)C3CCCCC3)cc2C1=O,-0.9,33.6*,0.0,0.2,-0.6
COc1cccc(CN2CCN(CCc3ccccc3)C(CCO)C2)c1OC (stereo not drawn),0.5,?,44.0*,-6.7,-3.1
CSc1nc2nc3c(cc2c(=O)n1-c1ccccc1)COC(C)(C)C3,-0.7,5.0,43.5*,-15.7,0.9
COc1ccc(S(=O)(=O)N(C)C[C@@H]2OCCCC[C@H](C)Oc3ccc(N(C)C)cc3C(=O)N([C@H](C)CO)C[C@@H]2C)cc1,9.2,11.9,-1.2,11.6,-2.8
COc1ccc(S(=O)(=O)N(C)C[C@@H]2Oc3ccc(NS(=O)(=O)c4c(C)noc4C)cc3C(=O)N([C@@H](C)CO)C[C@@H]2C)cc1,0.2,-0.4,-0.3,-20.7,1.7
C[C@@H]1CN([C@@H](C)CO)C(=O)c2cc(-c3cccnc3)cnc2O[C@H]1CN(C)C(=O)C1CC1,-4.6,3.8,0.0,-1.2,1.8
COc1ccc(N2C(=O)C(CC(N)=O)N(NC(=O)c3cccc(OC)c3)C2=S)cc1 (stereo not drawn),-0.7,30.8*,0.1,-18.1,-0.9
CC(=O)N1[C@H](C(=O)NCc2ccccc2F)[C@@H](CO)[C@@H]2Cn3c(ccc(-c4ccccc4)c3=O)[C@@H]21,3.2,-1.8,0.0,-0.1,-1.2
CC(OC(=O)c1ccncc1)C(=O)Nc1cccc([N+](=O)[O-])c1 (stereo not drawn),-0.5,-2.3,43.2*,-14.4,-0.7
CCCCN1CCN=C1Nc1ccccc1,-1.3,-6.6,0.2,-16.0,-2.0

# Screening results as filed in PubChem BioAssay.
